Reference: PubChem BioAssay (Tox21)
Inconclusive results are not listed. Active and inactive are the calls of the source. Unless noted, calls follow the shape of the dose curve; as a rule, active = well fitted curve in the direction sought with a large enough effect in the repeat runs; inconclusive = weak or mixed curves; inactive = no such curve, though single readings can be large; an effect the other way counts as inactive or inconclusive.

Experiments:
[1] = qHTS assay to identify small molecule antagonists of the sonic hedgehog signaling (Shh) pathway (AID 1259369; calls by dose curve; also: nearly all actives have a fitted effect of over 45% in size)
How it was run: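 Conditioned medium drives Shh signalling in 3T3Gli1-Luc cells; compounds in DMSO co-applied, 24hr at 37 C, then luciferase luminescence.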

[2] = target: Estrogen receptor beta (Homo sapiens) (UniProt Q92731); experiment: qHTS assay to identify small molecule agonists of the estrogen receptor beta (ER-beta) signaling pathway (AID 1259377; active = well fitted activation curve with a large enough effect in the signal ratio in the repeat runs, not every such curve was filed as active; the % refers to the signal ratio)
How it was run: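 HEK293T ER-beta-UAS-bla; 2% charcoal-stripped FBS; cells pre-incubated 6 hr, compound 16 hr, 37C/5% CO2; LiveBLAzer B/G FRET substrate 2 h RT; fluorescence intensity read.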

[3] = target: Estrogen receptor beta (Homo sapiens) (UniProt Q92731); experiment: qHTS assay to identify small molecule antagonists of the estrogen receptor beta (ER-beta) signaling pathway (AID 1259378; active = well fitted inhibition curve with a large enough effect in the signal ratio in the repeat runs, not every such curve was filed as active; the % refers to the signal ratio)
How it was run: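 Antagonist mode: compounds added to beta-lactamase reporter HEK293T ER-beta-UAS cells stimulated with E2 (1nM final), 16 hr at 37C. LiveBLAzer B/G FRET substrate, 2 hours room temperature, fluorescence read-out.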

[4] = qHTS assay to identify small molecule agonists of the androgen receptor (AR) signaling pathway in the presence of an antagonist - cell viability counter screen (AID 1259379);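 also: MDA-kb2 human breast cancer cells carrying an MMTV luciferase reporter; series mostly up to about 92 µM; nearly all actives have a fitted effect of over 25% in size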
How it was run: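 A CellTiter-Fluor read-out measured viability of MDA-kb2 reporter cells (MMTV promoter with AR and GR response elements). Treatment: nilutamide 3.0uM final with compounds at 15 concentrations, 16 hr, 37C, 0% CO2.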

[5] = qHTS assay to identify small molecule agonists of the estrogen receptor beta (ER-beta) signaling pathway - cell viability counter screen (AID 1259380); also: nearly all actives have a fitted effect of over 30% in size
How it was run: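 Cells used were ER-beta-UAS-bla HEK293T in medium with 2% charcoal-stripped FBS. They were treated for 16 hr at 37C. Viability came from CellTiter-Glo luminescence.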

[6] = qHTS assay to identify small molecule antagonists of the estrogen receptor beta (ER-beta) signaling pathway - cell viability counter screen (AID 1259382); also: series mostly up to about 92 µM; nearly all actives have a fitted effect of over 55% in size
How it was run: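 Agonist-stimulated (1nM E2) ER-beta-UAS-bla HEK293T cells are incubated with library compounds for 16 hr at 37C. Cell viability is then assessed in the reporter-assay wells by adding CellTiter-Glo and reading luminescence after 30 min.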

[7] = qHTS assay to identify small molecule agonists of the estrogen receptor alpha (ER-alpha) signaling pathway in the presence of an antagonist - cell viability counter screen (AID 1259386);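 also: series mostly up to about 92 µM; cells exposed to compounds for 22 h at 37 °C before the viability read; nearly all actives have a fitted effect of over 30% in size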
How it was run: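 ICI-182,780 at 10.0nM final accompanies the compound titration (15 concentrations, 22hr, 37C) on VM7Luc4E2 cells. The CellTiter-Fluor fluorescence readout runs in the same wells as the luciferase assay.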

[8] = target: Progesterone receptor (Homo sapiens) (UniProt P06401); experiment: qHTS assay to identify small molecule agonists of the progesterone receptor (PR) signaling pathway (AID 1346784; calls by dose curve; also: nearly all actives have a fitted effect of over 30% in size)
How it was run: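 Beta-lactamase reporter read-out: after 16 hr compound treatment at 37C and a further 2 hr at room temperature with LiveBLAzer B/G FRET substrate, fluorescence was measured in PR-UAS-bla HEK 293T cells grown in 2% charcoal-stripped serum.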

[9] = target: Progesterone receptor (Homo sapiens) (UniProt P06401); experiment: qHTS assay to identify small molecule antagonists of the progesterone receptor (PR) signaling pathway (AID 1346795; active = well fitted inhibition curve with a large enough effect in the signal ratio in the repeat runs, not every such curve was filed as active; the % refers to the signal ratio)
How it was run: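 Read-out is fluorescence from the LiveBLAzer B/G FRET substrate, cleaved by a UAS-controlled beta-lactamase in PR-UAS-bla HEK293T cells after 16 hr exposure to compound plus 1 nM promegestone (final), followed by 2 hr at room temperature.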

[10] = qHTS assay to identify small molecule antagonists of the progesterone receptor (PR) signaling pathway - cell viability counter screen (AID 1346798);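 also: HEK293T PR-UAS-bla cells stimulated with the agonist R5020; series mostly up to about 92 µM; nearly all actives have a fitted effect of over 50% in size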
How it was run: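 HEK293T PR-UAS-bla, 2% charcoal-stripped FBS; 4 hr pre-plate; cpd + R5020, 16 h 37C; LiveBLAzer read first; then CellTiter-Glo 30 min RT, luminescence.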

[11] = qHTS assay to identify small molecule agonists of the progesterone receptor (PR) signaling pathway - cell viability counter screen (AID 1346799; calls by dose curve; also: nearly all actives have a fitted effect of over 45% in size)
How it was run: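 Luminescence from CellTiter-Glo, added after the beta-lactamase FRET read in the same wells, gave cytotoxicity in PR-UAS-bla HEK293T cells treated with compounds for 16 hr at 37C.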

[12] = qHTS assay to identify small molecule antagonists of the TGF-beta/Smad signaling pathway - cell viability counter screen (AID 1346824); also: nearly all actives have a fitted effect of over 50% in size
How it was run: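 Cytotoxicity counter-screen run in the same wells as the beta-lactamase Smad reporter read: CellTiter-Glo luminescence after 30 min at room temperature. HEK 293T SBE-bla cells had 5 hr compound exposure at 37 C with TGF-beta1 (0.25 ng/mL stock).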

[13] = qHTS assay to identify small molecule agonists of the TGF-beta/Smad signaling pathway - cell viability counter screen (AID 1346829); also: top concentration of the series differs between compounds; nearly all actives have a fitted effect of over 45% in size
How it was run: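 SBE-bla HEK 293T cells plated overnight, compound exposure 5 hr at 37 C. Viability read in the same wells by CellTiter-Glo luminescence after 30 min at room temperature, following the beta-lactamase read.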

[14] = qHTS assay to identify small molecule agonists of the TGF-beta/Smad signaling pathway (AID 1346859; active = well fitted activation curve with a large enough effect in the signal ratio in the repeat runs, not every such curve was filed as active; the % refers to the signal ratio; also: series mostly up to about 77 µM)
How it was run: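 SBE-bla HEK 293T, 4,000 cells/well, plated o/n; cpd in DMSO, 5 hr, 37 C/5% CO2; B/G FRET substrate 2 hr RT; ex 405, em 460/530 nm.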

[15] = target: Thyrotropin-releasing hormone receptor (Homo sapiens) (UniProt P34981); experiment: qHTS assay to identify small molecule agonists of the thyrotropin-releasing hormone receptor (TRHR) signaling pathway (AID 1346891; calls by dose curve; also: series mostly up to about 58 µM)
How it was run: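 Intracellular calcium rise, read as fluorescence every second for 3 min, served as the agonist signal in dye-loaded HEK293 cells expressing TRHR; each compound ran at 15 concentrations in triplicate.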

[16] = target: Estrogen receptor (Homo sapiens) (UniProt P03372); experiment: qHTS assay to identify small molecule agonists of the estrogen receptor alpha (ER-alpha) signaling pathway in the presence of an antagonist (AID 1259383; calls by dose curve; also: top concentration of the series differs between compounds; nearly all actives have a fitted effect of over 15% in size)
How it was run: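 Using VM7Luc4E2 cells seeded 24hr before treatment, antagonist ICI-182,780 (10.0nM final) was added, followed by compounds at 15 concentrations. Plates incubated 22hr; ONE-Glo luminescence quantified reporter activity.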

[17] = qHTS assay to identify small molecule agonists or antagonists of the thyroid stimulating hormone receptor (TSHR) signaling pathway - wild type cell line counter screen (AID 1259384; calls by dose curve)
How it was run: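 Counter screen in untransfected Hek293: compounds (15-point titration, triplicate) plus phosphodiesterase inhibitor Ro20-1724 added after 18 h plating; 30 min RT. Intracellular cAMP via competitive d2/cryptate immunoassay, 1 h incubation.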

[18] = target: Thyrotropin receptor (Homo sapiens) (UniProt P16473); experiment: qHTS assay to identify small molecule antagonists of the thyroid stimulating hormone receptor (TSHR) signaling pathway (AID 1259385; calls by dose curve; also: nearly all actives have a fitted effect of over 20% in size)
How it was run: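 Antagonist mode: compound-treated TSHR-expressing HEK293 cells were stimulated with 1.5 ng/mL TSH (final) in presence of Ro20-1724 for 30 min at RT. HTRF cAMP detection after 1 h; each compound tested at 15 concentrations, triplicate.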

[19] = target: Thyrotropin-releasing hormone receptor (Homo sapiens) (UniProt P34981); experiment: qHTS assay to identify small molecule antagonists of the thyrotropin-releasing hormone receptor (TRHR) signaling pathway (AID 1346877; active = well fitted inhibition curve with a large enough effect in the repeat runs, not every such curve was filed as active; also: series mostly up to about 51 µM)
How it was run: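 Screening used HEK293 cells engineered with TRHR, with a brief 5 min room-temperature compound exposure preceding addition of TRH to 1 nM. The read-out was kinetic calcium-dye fluorescence, concentration-response from 15 doses in triplicate.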

[20] = target: Androgen receptor (Homo sapiens) (UniProt P10275); experiment: qHTS assay to identify small molecule agonists of the androgen receptor (AR) signaling pathway in the presence of an antagonist (AID 1259381; calls by dose curve; also: nearly all actives have a fitted effect of over 15% in size)
How it was run: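 Using human MDA-kb2 cells with an MMTV promoter–luciferase construct (AR and GR response elements), agonist activity is scored under 3.0uM nilutamide (final) co-treatment; 16hr incubation, 37C, luminescence readout via ONE-Glo.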

Measured: Potency

Thyrotropin-releasing hormone receptor (Homo sapiens), sequence (P34981 whole entry, looked up): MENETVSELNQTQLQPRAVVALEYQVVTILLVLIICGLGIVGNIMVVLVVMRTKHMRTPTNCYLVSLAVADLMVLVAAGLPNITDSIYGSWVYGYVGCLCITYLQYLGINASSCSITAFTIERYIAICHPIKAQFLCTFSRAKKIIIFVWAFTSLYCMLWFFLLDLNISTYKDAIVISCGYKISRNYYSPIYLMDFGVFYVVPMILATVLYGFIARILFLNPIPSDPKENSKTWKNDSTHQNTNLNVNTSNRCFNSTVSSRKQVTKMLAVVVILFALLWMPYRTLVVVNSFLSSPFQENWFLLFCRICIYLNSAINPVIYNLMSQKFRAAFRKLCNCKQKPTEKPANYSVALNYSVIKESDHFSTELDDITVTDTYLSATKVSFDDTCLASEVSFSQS
Estrogen receptor (Homo sapiens), sequence (P03372 whole entry, looked up): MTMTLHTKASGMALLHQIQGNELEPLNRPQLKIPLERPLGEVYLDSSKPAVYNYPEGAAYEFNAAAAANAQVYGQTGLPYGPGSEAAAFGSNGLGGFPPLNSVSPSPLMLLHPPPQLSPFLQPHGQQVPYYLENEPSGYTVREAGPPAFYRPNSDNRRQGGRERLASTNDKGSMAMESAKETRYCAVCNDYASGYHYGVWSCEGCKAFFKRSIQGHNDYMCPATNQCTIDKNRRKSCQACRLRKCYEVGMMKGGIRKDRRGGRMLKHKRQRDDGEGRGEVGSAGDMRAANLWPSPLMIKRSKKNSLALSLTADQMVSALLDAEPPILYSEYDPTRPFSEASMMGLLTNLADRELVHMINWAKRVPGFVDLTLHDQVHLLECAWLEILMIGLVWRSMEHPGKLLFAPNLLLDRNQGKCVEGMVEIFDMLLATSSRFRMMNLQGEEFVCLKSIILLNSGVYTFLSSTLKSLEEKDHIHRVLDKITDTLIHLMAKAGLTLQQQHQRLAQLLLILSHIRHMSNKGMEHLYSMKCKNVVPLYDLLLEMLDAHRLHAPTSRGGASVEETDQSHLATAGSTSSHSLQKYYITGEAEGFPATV
Progesterone receptor (Homo sapiens), sequence (P06401 whole entry, looked up): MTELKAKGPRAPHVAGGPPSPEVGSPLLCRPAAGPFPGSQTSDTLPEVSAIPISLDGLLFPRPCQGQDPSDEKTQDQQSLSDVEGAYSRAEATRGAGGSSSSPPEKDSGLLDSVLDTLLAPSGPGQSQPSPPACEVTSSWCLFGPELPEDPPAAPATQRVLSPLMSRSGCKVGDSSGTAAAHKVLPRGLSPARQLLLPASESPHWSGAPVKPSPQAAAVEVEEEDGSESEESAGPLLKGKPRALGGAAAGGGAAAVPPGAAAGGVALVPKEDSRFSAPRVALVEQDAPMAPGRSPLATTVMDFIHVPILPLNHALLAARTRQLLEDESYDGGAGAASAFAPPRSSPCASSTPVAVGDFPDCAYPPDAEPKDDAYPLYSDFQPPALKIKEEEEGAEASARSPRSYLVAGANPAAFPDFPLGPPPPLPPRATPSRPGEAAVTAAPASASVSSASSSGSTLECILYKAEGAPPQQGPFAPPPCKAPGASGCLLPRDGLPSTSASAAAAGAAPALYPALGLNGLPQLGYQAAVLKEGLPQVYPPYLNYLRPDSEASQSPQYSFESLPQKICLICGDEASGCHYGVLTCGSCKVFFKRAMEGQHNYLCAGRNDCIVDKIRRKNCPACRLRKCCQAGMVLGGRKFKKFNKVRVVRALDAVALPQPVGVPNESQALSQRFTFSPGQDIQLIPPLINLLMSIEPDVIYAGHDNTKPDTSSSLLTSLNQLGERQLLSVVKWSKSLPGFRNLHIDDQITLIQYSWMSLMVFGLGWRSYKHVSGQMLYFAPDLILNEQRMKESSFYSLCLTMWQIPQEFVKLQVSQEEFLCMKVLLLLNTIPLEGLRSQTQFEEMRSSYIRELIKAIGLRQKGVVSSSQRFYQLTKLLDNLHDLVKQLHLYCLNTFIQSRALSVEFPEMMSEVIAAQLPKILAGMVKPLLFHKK
Thyrotropin receptor (Homo sapiens), sequence (P16473 whole entry, looked up): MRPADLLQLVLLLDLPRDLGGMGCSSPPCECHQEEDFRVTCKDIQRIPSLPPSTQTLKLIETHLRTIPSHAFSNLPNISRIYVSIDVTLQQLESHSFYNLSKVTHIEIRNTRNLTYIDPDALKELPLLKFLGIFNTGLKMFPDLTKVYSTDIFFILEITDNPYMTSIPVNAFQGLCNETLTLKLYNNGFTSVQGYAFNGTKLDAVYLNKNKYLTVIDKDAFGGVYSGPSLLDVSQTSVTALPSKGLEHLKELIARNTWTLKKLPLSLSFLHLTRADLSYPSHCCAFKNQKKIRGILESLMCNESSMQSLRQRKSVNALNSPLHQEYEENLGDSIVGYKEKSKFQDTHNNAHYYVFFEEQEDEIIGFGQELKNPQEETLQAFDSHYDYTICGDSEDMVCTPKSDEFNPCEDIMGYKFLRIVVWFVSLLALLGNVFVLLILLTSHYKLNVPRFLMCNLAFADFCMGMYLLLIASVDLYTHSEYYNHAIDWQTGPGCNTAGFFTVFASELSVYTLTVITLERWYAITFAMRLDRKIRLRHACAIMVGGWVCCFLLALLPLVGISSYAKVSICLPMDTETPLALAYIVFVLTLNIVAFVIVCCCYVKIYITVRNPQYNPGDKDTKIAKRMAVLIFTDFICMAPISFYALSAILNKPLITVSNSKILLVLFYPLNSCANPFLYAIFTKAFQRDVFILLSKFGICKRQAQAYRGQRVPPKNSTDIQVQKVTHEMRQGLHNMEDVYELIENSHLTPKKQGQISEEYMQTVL
Estrogen receptor beta (Homo sapiens), sequence (Q92731 whole entry, looked up): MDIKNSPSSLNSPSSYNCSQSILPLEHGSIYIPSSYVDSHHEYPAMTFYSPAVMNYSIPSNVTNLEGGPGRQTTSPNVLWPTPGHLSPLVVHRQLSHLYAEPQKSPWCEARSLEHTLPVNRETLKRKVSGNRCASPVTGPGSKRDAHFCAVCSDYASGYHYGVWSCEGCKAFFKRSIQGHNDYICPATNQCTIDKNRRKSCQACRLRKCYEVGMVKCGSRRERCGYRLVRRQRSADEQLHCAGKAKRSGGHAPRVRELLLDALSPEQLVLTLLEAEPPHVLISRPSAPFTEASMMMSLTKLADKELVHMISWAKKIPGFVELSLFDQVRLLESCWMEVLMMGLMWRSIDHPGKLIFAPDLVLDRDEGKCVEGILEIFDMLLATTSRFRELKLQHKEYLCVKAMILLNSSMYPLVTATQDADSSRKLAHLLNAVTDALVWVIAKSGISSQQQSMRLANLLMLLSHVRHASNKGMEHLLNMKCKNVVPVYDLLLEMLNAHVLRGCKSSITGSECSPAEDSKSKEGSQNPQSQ
Androgen receptor (Homo sapiens), sequence (P10275 whole entry, looked up): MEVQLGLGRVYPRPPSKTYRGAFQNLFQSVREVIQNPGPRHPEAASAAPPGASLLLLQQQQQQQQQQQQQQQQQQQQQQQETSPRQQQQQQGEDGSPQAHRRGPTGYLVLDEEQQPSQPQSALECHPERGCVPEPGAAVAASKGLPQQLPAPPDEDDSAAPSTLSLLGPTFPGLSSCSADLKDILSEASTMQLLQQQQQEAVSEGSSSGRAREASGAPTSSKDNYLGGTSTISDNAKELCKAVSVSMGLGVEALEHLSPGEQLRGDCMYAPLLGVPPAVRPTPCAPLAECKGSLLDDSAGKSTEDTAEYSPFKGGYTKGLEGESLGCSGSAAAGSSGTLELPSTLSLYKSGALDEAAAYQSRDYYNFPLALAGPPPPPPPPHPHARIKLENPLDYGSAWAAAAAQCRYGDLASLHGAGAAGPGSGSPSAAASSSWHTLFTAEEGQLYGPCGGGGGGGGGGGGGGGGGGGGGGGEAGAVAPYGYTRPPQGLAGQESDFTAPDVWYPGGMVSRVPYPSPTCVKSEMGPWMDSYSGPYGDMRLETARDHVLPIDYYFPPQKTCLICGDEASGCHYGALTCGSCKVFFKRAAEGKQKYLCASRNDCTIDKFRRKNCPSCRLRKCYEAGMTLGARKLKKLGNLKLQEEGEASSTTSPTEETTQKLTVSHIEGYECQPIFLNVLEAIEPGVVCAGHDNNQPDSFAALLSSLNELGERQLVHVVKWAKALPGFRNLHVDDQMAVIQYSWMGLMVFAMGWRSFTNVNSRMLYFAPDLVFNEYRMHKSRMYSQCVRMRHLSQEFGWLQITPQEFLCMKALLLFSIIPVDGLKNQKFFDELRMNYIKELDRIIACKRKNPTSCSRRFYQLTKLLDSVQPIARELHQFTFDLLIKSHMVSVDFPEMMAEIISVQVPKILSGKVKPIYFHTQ

O=CNc1ccccc1
not listed: [16] | [17] | [18] | [19] | [20]
inactive: all other assays above

CCCCCCCCCCCCCCC1CO1 (stereo unspecified)
not listed: [20]
inactive: all other assays above

CC(C)CC=O
not listed: [12] | [18] | [20]
inactive: all other assays above

O=C(O)C1CCC(C(=O)O)CC1 (stereo unspecified)
not listed: [6] | [20]
inactive: all other assays above

CC(=O)SCc1ccco1
not listed: [12] | [19]
inactive: all other assays above

Cc1ccc(C(N)=O)cc1N
not listed: [15] | [19] | [20]
inactive: all other assays above

CCOc1cc(OCC)c(C(=O)CCC(=O)O)cc1OCC
not listed: [14] | [17] | [18] | [20]
inactive: all other assays above

SC1CCCC1
not listed: [6] | [15] | [19] | [20]
inactive: all other assays above
